Screening results from PubChem BioAssay.
An excerpt weighted towards active compounds, which were near 1.2% of everything screened.
LmPK inhibitor – LmPK (Leishmania mexicana) enzyme inhibition. Q27686. purified LmPK, Kinase-Glo ATP luminescence, 1 h. Potency, µM (series often up to 57.5 µM), for the others: at the top dose activity change, negative = inhibition, most hits filed as inhibitors. hit rate 0.37% among 290,000. AID 1721; also: % is scaled to controls: 0 for no effect and ±100 for the full control effect
Target sequence (Q27686 whole entry, looked up): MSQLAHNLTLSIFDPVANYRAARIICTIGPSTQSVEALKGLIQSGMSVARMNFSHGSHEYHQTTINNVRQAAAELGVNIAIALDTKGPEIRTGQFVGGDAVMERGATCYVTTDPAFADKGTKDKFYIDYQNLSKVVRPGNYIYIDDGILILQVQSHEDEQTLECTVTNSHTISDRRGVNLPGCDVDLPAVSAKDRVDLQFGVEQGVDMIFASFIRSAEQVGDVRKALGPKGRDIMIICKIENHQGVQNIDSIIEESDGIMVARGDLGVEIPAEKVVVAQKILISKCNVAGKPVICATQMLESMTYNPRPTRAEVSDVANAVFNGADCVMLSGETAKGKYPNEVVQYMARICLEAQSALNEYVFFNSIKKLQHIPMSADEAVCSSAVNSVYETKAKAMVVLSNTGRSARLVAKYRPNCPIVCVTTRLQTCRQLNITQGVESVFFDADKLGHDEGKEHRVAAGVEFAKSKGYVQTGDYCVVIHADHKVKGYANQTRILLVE
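Purified LmPK (0.1 nM) with 0.5 mM PEP and 0.1 mM ADP in imidazole buffer pH 7.2 with MgCl2/KCl, 1 h at room temperature. ATP formed was read by luciferase luminescence and normalized to no-enzyme and uninhibited controls.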
NS1 inh – blocks influenza NS1 protein function; Potency, µM (titrated, usually from 46.1 µM), for inactives: at the highest dose activity, positive = more growth; hit rate 0.4% among 270,000; AID 2326; calls by dose curve; also: actives are rising curves; nearly all actives have a fitted effect of over 50% in size
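Recovery from NS1-induced slow growth read by OD600 in budding yeast switched to galactose assay medium (pH 6.0, -URA) at 1:100 dilution. Compound 23 nl per well; the matching strain lacking NS1 serves as control.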
FBPA Giardia inh – blocks Giardia fructose-bisphosphate aldolase activity; A8B2U2; purified Giardia FBPA; Potency, µM (doses to about 59.6 µM), for the others: at the highest dose activity, negative = inhibition, most hits filed as inhibitors; hit rate 0.71% among 290,000; also: % is scaled to controls: 0 for no effect and ±100 for the full control effect; nearly all actives have a fitted effect of over 55% in size
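40 nM FBPA preincubated 10 min at RT with compound (up to 57.5 uM final), then substrate plus GAPDH/TPI/NAD/arsenate coupling and diaphorase/resazurin added. Fluorescence read after 20 min at RT, 525/598 nm.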
AMA1-RON2 inh – disrupts binding of P. falciparum AMA1 to RON2; AID 720542; Potency, µM (series often up to 58.2 µM), for inactives: top-dose activity change, negative = inhibition, most hits filed as inhibitors; AlphaScreen AMA1-biotinylated RON2 peptide binding; hit rate 0.2% among 360,000;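 also: 0% = vehicle wells and -100% = peptide control; nearly all actives have a fitted effect of over 45% in size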
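AMA1 (3D7) with his tag at 25 nM final met compounds first, then biotinylated RON2 peptide at 25 nM; detection used donor plus acceptor beads, 10 µg/mL apiece, read by AlphaScreen after 30 min at room temperature.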
TbPYK inhibitor – T. brucei pyruvate kinase inhibition | TbPYK enzyme, Kinase-Glo Plus ATP luminescence, 45 min | Q57TT1 | hit rate 0.12% among 410,000 | Potency, µM (titrated, usually from 76.8 µM), without a hit: at the highest dose activity, negative = inhibition, actives largely listed as inhibitors | AID 624173; also: % is scaled to controls: 0 for no effect and ±100 for the full control effect; nearly all actives have a fitted effect of over 50% in size
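TbPYK + substrate in 50 mM TEA pH 7.2, 100 mM KCl, 10 mM MgCl2, 0.05% BSA, 0.01% Tween-20; cpd pinned; ADP 130 uM final; 45 min RT; Kinase-Glo Plus 10 min; luminescence endpoint.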
* hit, by the source's call; u = inconclusive; x = not tested or not shown; ! = repeats disagree; [ ] = remark or other dose. Unless noted, calls follow the shape of the dose curve; as a rule, active = well fitted curve in the direction sought with a large enough effect; inconclusive = small, poorly fitted or top-dose-only effect, or another doubt; inactive = no such curve, though single readings can be large; an effect the other way counts as inactive or inconclusive. Potency is read from the fitted curve at half-maximal effect.

SMILES | LmPK inhibitor | NS1 inh | FBPA Giardia inh | AMA1-RON2 inh | TbPYK inhibitor
C[C@H]1[C@H](O)[C@@H](C)C=CC=CC=CC=CC=CC=CC=C[C@H](O[C@@H]2O[C@@H](C)[C@H](O)[C@@H](N)[C@@H]2O)C[C@@H]2O[C@](O)(C[C@@H](O)C[C@@H](O)[C@@H](O)CC[C@@H](O)C[C@@H](O)CC(=O)O[C@H]1C)C[C@H](O)[C@H]2C(=O)O | x | 26.1% | x | x | x
Cc1oc(-c2ccc(Cl)cc2)cc1-c1nn2c(-c3ccoc3C)nnc2s1 | 3.2% | 10µM* | u | 4.6% | -5.5%
COc1ccc(CC(=O)NC2CC(=O)N(c3cccc(F)c3)C2)cc1 (stereo unspecified) | x | x | x | x | 2.8%
Cc1nnc(N/N=C/c2ccccc2O)n1N | -0.7% | x | 7.06µM* | 46.0% | 0.1%
O=C1C=C(N(CCO)Cc2ccccc2)c2ccccc2C1=O | -9.1% | x | 0.354µM* | -1.2% | -5.1%
CN1CCN(C(=S)c2ccc(-c3cccc(Cl)c3Cl)o2)CC1 | 1.6% | -9.5% | -3.4% | 14.1µM* | -33.4%
O=C(O)c1cc(-n2c(/C=C\c3ccc(F)cc3)nc3ccccc3c2=O)ccc1Cl | x | x | x | x | 0.0%
N/C(=N\OC(=O)C1CCCCC1)c1ccccn1 | 14.1µM* | -0.3% | -0.7% | 38.7% | -27.0%
CC/C(O)=N/S(=O)(=O)c1ccc(-c2c(-c3ccccc3)noc2C)cc1 | x | x | x | x | 2.8%
O=C(NCCc1ccc(Cl)cc1)c1ccc2c(c1)N(Cc1ccc(F)cc1Cl)C(=O)CS2 | x | x | x | x | -3.4%
S=c1[nH]nc(-c2ccc(Br)cc2)n1Cc1ccco1 | 22.4µM* | -30.5% | 6.9% | 9.8% | 5.62µM*
COc1ccc(C(=O)NCCc2csc(-c3ccc(Cl)cc3)n2)c(OC)c1 | x | x | x | x | 1.7%
CC(C)CCOc1ccc(N)cc1 | x | x | -27.0% | x | x
Nc1ccc(N2CCCCC2)c2nonc12 | -8.4% | 1.3% | 1.99µM* | 2.5% | u
NS(=O)(=O)c1ccc(N=Nc2ccc[nH]c2=O)cc1 | x | 16.7% | x | x | x
CCOc1ccc(NC(=O)c2c(NCc3cccnc3)sc3c2CCC(C)C3)cc1 (stereo unspecified) | x | x | x | x | 14.1µM*
COc1ccc(C(=O)c2ccc(O)cc2)c(O)c1O | x | x | 22.3µM* | x | x
CC(C)(C[C@@]1(C)NC(=O)NC1=O)OCc1ccccc1 | x | 0.3% | x | x | x
COc1ccc2c(c1)O[C@@H](c1ccc3c(c1)OCO3)[C@H](OC(=O)N[C@H]1CCCc3ccccc31)C2=O | x | x | 0.6% | x | x
Cc1nc2oc3ccc(Cl)cc3c(=O)c2cc1C(=O)O | -22.5% | 0.6% | -1.2% | -0.1% | -27.3%
O=C1N/C(=C\c2ccc(O)cc2)C(=O)c2ccccc21 | 10µM* | 9.7% | u | -1.4% | u
C/C(=N/OC(=O)c1c(F)cccc1F)c1nccs1 | 12.6µM* | -24.4% | 0.0% | -1.8% | -21.4%
CC(CN(C)C)CN1c2ccccc2Sc2ccc(C(F)(F)F)cc21 (stereo unspecified) | x | x | x | x | 3.4%
O=C(/C=C/c1ccccc1)Nc1cccnc1 | -12.8% | -58.5% | -4.5% | -10.0% | -2.6%
CC(C)c1nnc(NC(=O)CCC(=O)N2CCN(c3ccccn3)CC2)s1 | -2.4% | 1µM* | 4.4% | 1.2% | -2.2%
SMILES | LmPK inhibitor | NS1 inh | FBPA Giardia inh | AMA1-RON2 inh | TbPYK inhibitor
COC(=O)C1=C(C)NC(C)=C(C(=O)OCCCN2CCC(c3ccccc3)(c3ccccc3)CC2)C1c1cccc([N+](=O)[O-])c1 (stereo unspecified) | x | x | x | x | 0.0%
CCc1c(C)[nH]c2ccc(OC)cc2c1=S | u | -3.6% | u | -15.2% | 2µM*
CS(=O)(=O)N(CC(=O)N/N=C/c1cc([N+](=O)[O-])ccc1Cl)c1ccccc1 | -1.3% | -0.5% | u | 14.3% | -9.0%
Cc1ccc(C(=O)c2oc3ccccc3c2NC(=O)c2cc(=O)c3ccccc3o2)cc1 | x | x | x | x | -1.5%
[N-]=[N+]=NCC(=O)c1c[nH]c(=O)[nH]c1=O | x | -10.4% | x | x | x
CCCCC(=O)N(Cc1ccc(-c2ccccc2-c2nn[nH]n2)cc1)C(C(=O)O)C(C)C (stereo unspecified) | x | x | -9.0% | x | 0.7%
N/C(=N\OC(=O)c1ccc2ccccc2c1)c1ccccn1 | 14.1µM* | x | 0.3% | 6.7% | u
CC(C)Cc1nnc(NC(=O)CCC(=O)N2CCN(c3ccccn3)CC2)s1 | 8.0% | -1.5% | 4.3% | 1.0% | -3.3%
S=c1[nH]nc([C@@H]2C[C@H]2c2ccccc2)n1-c1ccccc1 | u | 5.1% | 5.7% | 53.8% | 3.98µM*
COC(=O)/C=C1\S/C(=N/N=C/c2ccccc2)NC1=O | -16.2% | -7.0% | -0.1% | 1.8% | -22.8%
COC(=O)NC(CC(C)=O)c1ccc2c(c1)OCO2 (stereo unspecified) | x | x | -0.6%[12.9 µM] | x | x
O=C1C(Cl)=C(Sc2nnc3c4ccccc4c4ccccc4c3n2)C(=O)c2ccccc21 | x | 3.1% | x | x | x
CCOC(=O)C1CCN(C2=C(NS(=O)(=O)c3ccc(Br)cc3)C(=O)c3ccccc3C2=O)CC1 | -7.7% | 25.4% | u | 12.6µM* | -10.9%
Cc1ccccc1NC(=S)Nn1cnnc1 | -4.6% | -1.9% | x | 3.4% | -11.6%
CN(C)c1ccc(NC(=O)Nc2ccc3c(c2)c(=O)n(C)n3-c2ccccc2)cc1 | x | x | x | 20µM* | -6.9%
Cc1cc2cc(C(c3nnnn3Cc3ccco3)N3CCCCC3)c(=O)[nH]c2cc1C (stereo unspecified) | 7.8% | 9.7% | -13.8% | -12.0% | -11.4%
COc1ccccc1CCn1c(=O)c(-c2ccc(Cl)cc2)nc2cncnc21 | x | x | -5.7% | x | -1.1%
COc1ccccc1N1CCN(C(c2cc3cc(C)ccc3[nH]c2=O)c2nnnn2C2CCCC2)CC1 (stereo unspecified) | 2.6% | -13.6% | u | -3.8% | -0.2%
Cc1nn(-c2ccccn2)c2c1C(=O)C(Br)CC2 (stereo unspecified) | -12.3%[11.5 µM] | x | 5µM* | -9.6% | u
CCN(CC)CCOc1ccc(Nc2ncc3cc(-c4c(Cl)cccc4Cl)c(=O)n(C)c3n2)cc1 | x | x | x | x | 4.1%
CCOc1ccc(NC(=O)Cn2sc3nc(C)cc(C)c3c2=O)cc1 | -16.1% | 11.8% | -6.2% | 7.7% | 5.62µM*
O=C(O)CSc1cc(NS(=O)(=O)c2cccc([N+](=O)[O-])c2)c2ccccc2c1O | 14.1µM* | -6.9% | 2.51µM* | -13.3% | u
COC(=O)c1ccc(N2CCc3ccccc32)c([N+](=O)[O-])c1 | 4.9% | -9.4% | 1.3% | 12.6µM* | -5.5%
